Measurements as given in PubChem BioAssay (EPA / NIEHS).
Inconclusive results are not listed. Calls of active or inactive are those of the source. The calls were made as follows, unless noted: active = hit-call score of the fitted dose curve at least 0.9, where 1 is the maximum; inconclusive = response in the unintended direction; inactive = score below 0.9.

Tests used:
[1] = target: Estrogen receptor (Homo sapiens) + Estrogen receptor beta (Homo sapiens) (UniProt P03372+Q92731); assay: OT_ER_ERaERb_1440: Odyssey Thera (OT) 24-hour HEK293T Protein-Complementation Assay for Estrogen Receptor-alpha/-beta Homodimer (AID 2283356);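 also: heteromer of ER alpha and ER beta binding domains; hits raise reporter fluorescence and both agonists and antagonists give an increase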
Procedure, shortened: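 HEK293T cells stably expressing a PCA pair of ERα LBD (aa 310-547) and ERβ LBD (aa 263-489) were dosed for 24 h. Fluorescence intensity increase versus DMSO vehicle was fitted as gain-of-signal.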

[2] = target: Estrogen receptor beta (Homo sapiens) (UniProt Q92731); assay: OT_ER_ERbERb_0480: Odyssey Thera (OT) 8-hour HEK293T Protein-Complementation Assay for Estrogen Receptor-beta/-beta Homodimer (AID 2283357);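 also: active means signal gain over DMSO baseline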
Procedure, shortened: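 Cells (HEK293T, stable ER-beta LBD PCA pair) are treated 8 hours, fixed and Draq5-stained; signal is fluorescence intensity increase relative to vehicle, fitted in the gain direction.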

[3] = target: Estrogen receptor beta (Homo sapiens) (UniProt Q92731); assay: OT_ER_ERbERb_1440: Odyssey Thera (OT) 24-hour HEK293T Protein-Complementation Assay for Estrogen Receptor-beta/-beta Homodimer (AID 2283380);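 also: fluorescence gain from ER beta LBD homodimer complementation read by laser scanning cytometry; scored as signal increase over DMSO baseline for both agonists and antagonists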
Procedure, shortened: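 Fluorescence increase, nuclear for agonists or whole-cell for antagonists, relative to DMSO vehicle, quantified by laser scanning cytometer after fixation and Draq5 staining. Readout from 24 h treatment of HEK293T cells carrying complementation-paired ER beta LBD (aa 310-547).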

[4] = target: Estrogen receptor (Homo sapiens) (UniProt P03372); assay: OT_ERa_GFPERaERE_0480: Odyssey Thera (OT) 8-hour HeLa Transcription Induction Assay for Estrogen Receptor (AID 2283381; active = hit-call score of the fitted dose curve at least 0.9, where 1 is the maximum; inactive = score below 0.9)
Procedure, shortened: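 HeLa cells expressing GFP reporter under estrogen response element, imaged 8 h after dosing. GFP induction quantified by high-content fluorescence microscopy image analysis; gain of signal fitted versus DMSO.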

[5] = target: Retinoic acid receptor alpha (Homo sapiens) (UniProt P10276); assay: NVS_NR_hRAR_Antagonist: NovaScreen (NVS) Nuclear Receptor Binding Assay for human Retinoic Acid Alpha Receptor Antagonism (RAR) (AID 2283358)
Procedure, shortened: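 TR-FRET, cell-free, antagonist format; 2 h incubation after dosing; DMSO = baseline; signal loss fitted; 25 uM duplicate primary, then conc. series.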

[6] = target: human Peroxisome Proliferator-activated Receptor alpha (PPARa), PPARA (gene 5465) (UniProt Q07869); assay: NVS_NR_hPPARa: NovaScreen (NVS) Nuclear Receptor Binding Assay for human Peroxisome Proliferator-activated Receptor alpha (PPARa) (AID 2283359);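 also: activity means loss of TR-FRET signal versus DMSO baseline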
Procedure, shortened: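 Chemicals were first screened in duplicate at 25 uM, and active ones were retested across concentration series. Binding was monitored by TR-FRET one hour after dosing, with decreased signal against DMSO counted as activity.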

[7] = target: Nuclear receptor subfamily 1 group I member 2 (Homo sapiens) (UniProt O75469); assay: NVS_NR_hPXR: NovaScreen (NVS) Nuclear Receptor Binding Assay for human Pregnane X Receptor (PXR) (AID 2283365);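 also: a drop in FRET signal versus DMSO baseline means the compound binds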
Procedure, shortened: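 Cell-free binding assay with extracted human PXR protein, read by TR-FRET 2 h after dosing; loss of signal relative to DMSO baseline indicates binding. Primary screen at 25 uM in duplicate, actives retested in concentration series.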

[8] = target: rat Androgen Receptor (AR), Ar (gene 24208) (UniProt P15207); assay: NVS_NR_rAR: NovaScreen (NVS) Nuclear Receptor Binding Assay for rat Androgen Receptor (AR) (AID 2283366)
Procedure, shortened: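 Cell-free radioligand binding on extracts of prostate from testosterone-pretreated rats, read by filter-based scintillation counting 18 h after dosing. Loss of bound signal fitted positively versus DMSO; primary screen in duplicate at 25 uM, actives followed up in concentration series.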

[9] = target: Peroxisome proliferator-activated receptor gamma (Homo sapiens) (UniProt P37231); assay: NVS_NR_hPPARg: NovaScreen (NVS) Nuclear Receptor Binding Assay for human Peroxisome Proliferator-activated Receptor gamma (PPARg) (AID 2283370)
Procedure, shortened: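 Cell-free binding to extracted PPARg protein, read by fluorescence polarization 2 h after dosing; loss of signal relative to DMSO baseline marks displacement. Primary screen in duplicate at 25 uM, actives retested in concentration series.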

[10] = target: Agonist Androgen Response Element (ARE), AR (gene 367) (UniProt P10275); assay: OT_AR_ARELUC_AG_1440: Odyssey Thera (OT) 24-hour CHO-K1 Luciferase Assay for Agonist Androgen Response Element (ARE) (AID 2283379)
Procedure, shortened: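 Agonist mode, 24 h exposure in CHO-K1 ARE-luciferase cells; values reflect luminescence induction over vehicle.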

[11] = target: mouse Estrogen Receptor alpha (Era), Esr1 (gene 13982) (UniProt P19785); assay: NVS_NR_mERa: NovaScreen (NVS) Nuclear Receptor Binding Assay for mouse Estrogen Receptor alpha (Era) (AID 2283378);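 also: hit means loss of bound radioligand signal relative to DMSO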
Procedure, shortened: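 Cell-free radioligand binding with extracted mouse Era protein; competitive displacement of radiolabelled ligand, read by filter-based scintillation counting 18 hours after dosing. Loss of signal versus DMSO baseline taken as binding; single screening concentration 25 uM, actives followed in concentration series.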

[12] = target: Retinoic acid receptor alpha (Homo sapiens) (UniProt P10276); assay: NVS_NR_hRARa_Agonist: NovaScreen (NVS) Nuclear Receptor Binding Assay for human Retinoic Acid Alpha Receptor Agonism (RAR) (AID 2283361)
Procedure, shortened: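 Readout is time-resolved fluorescence resonance energy transfer after a 2 h exposure of cell-free extracted receptor protein. Initial testing used 25 uM in duplicate, with concentration-response follow-up for active chemicals.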

[13] = target: rat Mineralocorticoid Receptor (MR), Nr3c2 (gene 25672) (UniProt P22199); assay: NVS_NR_rMR: NovaScreen (NVS) Nuclear Receptor Binding Assay for rat Mineralocorticoid Receptor (MR) (AID 2283355)
Procedure, shortened: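 Adrenalectomized rat brain supernatant was dosed with test chemical, then radioligand binding was measured by scintillation counting at 24 h. Initial testing ran in duplicate at 25 uM, followed by concentration series for actives.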

PGR (gene 5241) = PGR (gene 5241) (UniProt P06401); assay: NVS_NR_hPR: NovaScreen (NVS) Nuclear Receptor Binding Assay for human Progestron Receptor (PR) (AID 2283360);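 also: active means loss of bound radioligand signal versus DMSO baseline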
Procedure, shortened: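 T47D-derived receptor preparation, cell-free, with tritiated or iodinated radioligand displacement measured by scintillation 18 h post-dosing. Single 25 uM duplicate screen, then concentration series; signal loss relative to DMSO.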

[14] = target: human Thyroid Receptor Alpha (TRa), THRA (gene 7067) (UniProt P10827); assay: NVS_NR_hTRa_Antagonist: NovaScreen (NVS) Nuclear Receptor Binding Assay for human Thyroid Receptor Alpha Antagonism (TRa) (AID 2283362);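 also: activity is loss of signal relative to DMSO baseline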
Procedure, shortened: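 Cell-free binding assay on extracted receptor protein, read 1 h after chemical dosing by AlphaLISA chemiluminescence; loss of signal relative to DMSO baseline marks antagonism. Primary screen ran in duplicate at 25 uM, with concentration series for actives.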

Measured: AC50

Chain of mouse Estrogen Receptor alpha (Era), Esr1 (gene 13982) (P19785 whole entry, looked up): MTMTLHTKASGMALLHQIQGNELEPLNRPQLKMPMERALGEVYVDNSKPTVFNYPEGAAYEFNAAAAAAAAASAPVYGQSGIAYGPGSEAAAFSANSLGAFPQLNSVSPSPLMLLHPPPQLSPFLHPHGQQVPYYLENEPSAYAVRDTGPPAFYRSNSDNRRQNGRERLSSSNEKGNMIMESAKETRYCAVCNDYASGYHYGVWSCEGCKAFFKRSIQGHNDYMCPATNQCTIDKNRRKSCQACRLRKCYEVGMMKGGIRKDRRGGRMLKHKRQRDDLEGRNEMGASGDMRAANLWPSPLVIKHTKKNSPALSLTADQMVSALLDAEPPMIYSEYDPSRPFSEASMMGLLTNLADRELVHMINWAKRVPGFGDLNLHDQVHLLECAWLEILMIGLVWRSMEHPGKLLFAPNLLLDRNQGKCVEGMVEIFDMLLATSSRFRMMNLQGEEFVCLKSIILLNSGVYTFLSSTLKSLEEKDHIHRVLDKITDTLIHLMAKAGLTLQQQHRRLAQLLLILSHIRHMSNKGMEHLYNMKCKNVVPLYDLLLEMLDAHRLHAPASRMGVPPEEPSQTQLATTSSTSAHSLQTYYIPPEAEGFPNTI
Chain of Estrogen receptor beta (Homo sapiens) (Q92731 whole entry, looked up, the tested form may be a part): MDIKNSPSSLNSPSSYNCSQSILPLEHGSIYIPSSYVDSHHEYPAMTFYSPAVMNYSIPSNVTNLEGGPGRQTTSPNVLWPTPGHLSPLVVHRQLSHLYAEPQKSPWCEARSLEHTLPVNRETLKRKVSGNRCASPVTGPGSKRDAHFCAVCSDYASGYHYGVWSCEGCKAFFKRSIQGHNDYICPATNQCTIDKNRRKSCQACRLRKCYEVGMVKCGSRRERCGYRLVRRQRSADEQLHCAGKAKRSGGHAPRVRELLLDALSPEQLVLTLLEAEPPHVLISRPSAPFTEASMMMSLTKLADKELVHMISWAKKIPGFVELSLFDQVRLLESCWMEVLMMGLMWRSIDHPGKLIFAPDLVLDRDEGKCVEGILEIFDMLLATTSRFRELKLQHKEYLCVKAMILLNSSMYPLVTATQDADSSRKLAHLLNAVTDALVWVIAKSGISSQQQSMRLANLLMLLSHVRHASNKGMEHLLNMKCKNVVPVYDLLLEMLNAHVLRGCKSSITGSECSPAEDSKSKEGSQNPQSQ
Chain of Retinoic acid receptor alpha (Homo sapiens) (P10276 whole entry, looked up): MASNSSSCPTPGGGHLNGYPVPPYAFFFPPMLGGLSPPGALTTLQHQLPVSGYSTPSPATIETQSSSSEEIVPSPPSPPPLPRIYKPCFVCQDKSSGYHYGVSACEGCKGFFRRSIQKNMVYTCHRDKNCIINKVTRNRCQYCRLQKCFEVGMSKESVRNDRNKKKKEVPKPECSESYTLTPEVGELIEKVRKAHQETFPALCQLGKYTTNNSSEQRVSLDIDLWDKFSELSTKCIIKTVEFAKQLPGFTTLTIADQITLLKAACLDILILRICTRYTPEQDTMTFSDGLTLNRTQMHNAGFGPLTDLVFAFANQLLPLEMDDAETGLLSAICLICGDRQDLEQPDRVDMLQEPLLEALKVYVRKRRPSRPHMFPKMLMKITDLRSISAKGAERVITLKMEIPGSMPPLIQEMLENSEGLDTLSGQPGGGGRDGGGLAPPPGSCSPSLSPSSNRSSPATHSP
Chain of Estrogen receptor (Homo sapiens) + Estrogen receptor beta (Homo sapiens) (P03372 whole entry, looked up, the tested form may be a part): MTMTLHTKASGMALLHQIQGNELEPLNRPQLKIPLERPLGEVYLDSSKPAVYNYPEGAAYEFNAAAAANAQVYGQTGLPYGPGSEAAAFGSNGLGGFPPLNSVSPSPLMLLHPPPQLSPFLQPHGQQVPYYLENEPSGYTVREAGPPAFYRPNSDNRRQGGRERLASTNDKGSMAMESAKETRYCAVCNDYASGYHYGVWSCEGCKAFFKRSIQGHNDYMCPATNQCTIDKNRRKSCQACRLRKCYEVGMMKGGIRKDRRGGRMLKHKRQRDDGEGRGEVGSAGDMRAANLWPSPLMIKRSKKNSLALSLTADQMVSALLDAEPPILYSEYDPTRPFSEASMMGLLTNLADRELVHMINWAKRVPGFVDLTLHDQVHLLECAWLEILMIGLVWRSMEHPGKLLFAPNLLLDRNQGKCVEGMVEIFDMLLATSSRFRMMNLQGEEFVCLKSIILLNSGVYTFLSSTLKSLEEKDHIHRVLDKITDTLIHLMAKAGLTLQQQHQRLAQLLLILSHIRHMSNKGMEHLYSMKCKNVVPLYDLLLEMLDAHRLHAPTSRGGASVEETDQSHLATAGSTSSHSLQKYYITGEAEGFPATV
Chain of Estrogen receptor (Homo sapiens) + Estrogen receptor beta (Homo sapiens) (Q92731 whole entry, looked up, the tested form may be a part): as the sequence (Q92731 whole entry, looked up, the tested form may be a part) above
Chain of Estrogen receptor (Homo sapiens) (P03372 whole entry, looked up): as the sequence (P03372 whole entry, looked up, the tested form may be a part) above
Chain of Peroxisome proliferator-activated receptor gamma (Homo sapiens) (P37231 whole entry, looked up): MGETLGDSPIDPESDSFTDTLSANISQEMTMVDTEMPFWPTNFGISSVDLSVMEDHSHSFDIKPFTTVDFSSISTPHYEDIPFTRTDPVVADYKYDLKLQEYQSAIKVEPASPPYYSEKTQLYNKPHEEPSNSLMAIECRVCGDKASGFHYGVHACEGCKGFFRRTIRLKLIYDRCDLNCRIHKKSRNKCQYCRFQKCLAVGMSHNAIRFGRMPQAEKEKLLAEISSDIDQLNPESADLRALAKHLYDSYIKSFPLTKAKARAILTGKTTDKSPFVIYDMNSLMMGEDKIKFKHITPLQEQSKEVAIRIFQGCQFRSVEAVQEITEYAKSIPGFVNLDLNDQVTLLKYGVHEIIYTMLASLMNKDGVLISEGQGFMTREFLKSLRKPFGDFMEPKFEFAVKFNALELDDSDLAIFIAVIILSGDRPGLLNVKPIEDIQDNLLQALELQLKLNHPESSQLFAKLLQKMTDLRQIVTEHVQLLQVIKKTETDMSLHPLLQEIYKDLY
Chain of Agonist Androgen Response Element (ARE), AR (gene 367) (P10275 whole entry, looked up): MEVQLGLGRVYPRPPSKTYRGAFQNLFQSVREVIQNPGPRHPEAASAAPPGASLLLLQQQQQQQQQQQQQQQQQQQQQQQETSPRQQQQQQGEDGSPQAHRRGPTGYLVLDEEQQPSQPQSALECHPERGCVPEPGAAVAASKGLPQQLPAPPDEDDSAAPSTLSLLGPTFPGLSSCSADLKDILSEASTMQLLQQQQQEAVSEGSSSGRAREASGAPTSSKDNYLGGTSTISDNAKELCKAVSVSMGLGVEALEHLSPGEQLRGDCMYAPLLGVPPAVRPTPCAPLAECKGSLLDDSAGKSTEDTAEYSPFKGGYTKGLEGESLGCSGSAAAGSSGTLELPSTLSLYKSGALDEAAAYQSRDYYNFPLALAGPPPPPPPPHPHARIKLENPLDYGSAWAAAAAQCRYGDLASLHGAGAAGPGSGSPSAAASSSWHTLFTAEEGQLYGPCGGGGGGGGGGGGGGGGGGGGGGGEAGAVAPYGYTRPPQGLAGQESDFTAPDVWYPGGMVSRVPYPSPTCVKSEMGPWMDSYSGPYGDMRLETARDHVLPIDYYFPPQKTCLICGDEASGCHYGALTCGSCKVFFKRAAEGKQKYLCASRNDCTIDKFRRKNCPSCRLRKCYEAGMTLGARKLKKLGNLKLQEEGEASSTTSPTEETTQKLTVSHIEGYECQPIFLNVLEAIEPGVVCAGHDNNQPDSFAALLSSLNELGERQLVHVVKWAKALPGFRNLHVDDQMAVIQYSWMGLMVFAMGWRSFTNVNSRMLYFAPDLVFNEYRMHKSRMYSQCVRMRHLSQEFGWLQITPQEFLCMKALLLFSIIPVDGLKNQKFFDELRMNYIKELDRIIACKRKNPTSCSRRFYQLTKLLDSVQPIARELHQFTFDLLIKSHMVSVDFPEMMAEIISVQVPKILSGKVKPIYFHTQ
Chain of Nuclear receptor subfamily 1 group I member 2 (Homo sapiens) (O75469 whole entry, looked up): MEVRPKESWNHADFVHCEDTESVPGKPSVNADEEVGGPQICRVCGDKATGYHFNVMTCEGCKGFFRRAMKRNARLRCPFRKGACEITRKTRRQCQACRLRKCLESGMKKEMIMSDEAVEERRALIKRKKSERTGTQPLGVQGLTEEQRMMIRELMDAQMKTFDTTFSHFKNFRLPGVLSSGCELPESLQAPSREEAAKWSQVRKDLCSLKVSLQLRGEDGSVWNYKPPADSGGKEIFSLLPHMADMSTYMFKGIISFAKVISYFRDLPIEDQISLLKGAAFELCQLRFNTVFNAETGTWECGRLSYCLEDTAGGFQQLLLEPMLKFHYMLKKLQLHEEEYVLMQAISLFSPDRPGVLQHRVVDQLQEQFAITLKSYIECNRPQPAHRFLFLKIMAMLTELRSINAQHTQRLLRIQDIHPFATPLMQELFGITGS
Chain of human Peroxisome Proliferator-activated Receptor alpha (PPARa), PPARA (gene 5465) (Q07869 whole entry, looked up): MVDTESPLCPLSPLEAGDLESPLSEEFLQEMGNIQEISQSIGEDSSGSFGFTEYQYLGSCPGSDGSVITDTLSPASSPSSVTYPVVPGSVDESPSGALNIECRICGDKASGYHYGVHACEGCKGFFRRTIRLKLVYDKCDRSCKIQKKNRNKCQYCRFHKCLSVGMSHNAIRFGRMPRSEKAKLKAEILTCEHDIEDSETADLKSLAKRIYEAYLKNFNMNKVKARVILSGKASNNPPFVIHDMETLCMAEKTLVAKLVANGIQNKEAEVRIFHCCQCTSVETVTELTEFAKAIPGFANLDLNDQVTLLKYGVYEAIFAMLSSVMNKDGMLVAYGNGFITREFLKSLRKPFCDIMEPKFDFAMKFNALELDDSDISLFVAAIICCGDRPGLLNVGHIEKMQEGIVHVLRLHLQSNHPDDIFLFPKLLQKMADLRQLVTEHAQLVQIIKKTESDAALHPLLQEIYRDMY

NC(=O)N=NC(N)=O
inactive: [1] | [2] | [3] | [4]

Oc1ccc(Cl)cc1Cc1cc(Cl)ccc1O
inactive: [5] | [10] | [4]
active: [1] 11.9 µM | [2] 11.9 µM | [6] 14 µM | [7] 16.8 µM | [8] 1.42 µM | [9] 25 µM | [3] 11.9 µM

CC(=O)[C@H]1[C@H](C#N)C[C@H]2[C@@H]3CC=C4C[C@@H](O)CC[C@]4(C)[C@H]3CC[C@@]21C
active: [11] 4.26 µM
inactive: [1] | [2] | [3] | [4]

CCOC(=O)CC
inactive: [1] | [2] | [3] | [4]

CC1=NN(c2cc(S(=O)(=O)O)ccc2Cl)C(=O)C1N=Nc1ccccc1 (stereo unspecified)
inactive: [1] | [2] | [9] | [3] | [4]

Cc1ccc(C(C)c2ccc(C)c(C)c2)cc1C
inactive: [3] | [4]
active: [1] 83.6 µM | [2] 68.1 µM

COC(=O)c1c(C)cc(O)c(C)c1O
active: [1] 61.8 µM | [2] 55.5 µM | [3] 56.4 µM
inactive: [7] | [4]

Cc1cc(C)c(C(=O)O)c(C)c1
inactive: [1] | [2] | [3]
active: [4] 93 µM

CN(C)c1ccc(C(=N)c2ccc(N(C)C)cc2)cc1
inactive: [2] | [11] | [3] | [4]
active: [1] 18.4 µM | [12] 14.1 µM

C#CC1(O)CC[C@H]2[C@@H]3CCC4=CCCC[C@@H]4[C@H]3CC[C@@]21C (stereo partly specified)
inactive: [13]
active: PGR (gene 5241) 39.6 µM | [11] 6.99 µM

CC(C)(C)c1ccc(-c2ccc(C(C)(C)C)cc2)cc1
inactive: [1] | [2] | [10] | [3] | [4]

CC/C=C\C/C=C\C/C=C\CCCCCCCC(=O)O
active: [7] 3.05 µM | [9] 0.00769 µM
inactive: [1] | [2] | [6] | [14] | [11] | [3] | [4]

CCO[Si](C)(OCC)OCC
inactive: [1] | [2] | [3] | [4]

O=S(=O)(O)c1ccccc1C=Cc1ccc(-c2ccc(C=Cc3ccccc3S(=O)(=O)O)cc2)cc1
inactive: [1] | [9] | [3] | [4]
active: [2] 65.5 µM | [12] 12.1 µM

O=c1cc(-c2ccccc2)oc2ccccc12
inactive: [2] | [7] | [9] | [10] | [4]
active: [1] 57.3 µM | [3] 49.2 µM
